# Source: PubChem BioAssay (NCATS)
# Inconclusive results are not listed. Calls of active or inactive are those of the source. Unless noted, calls follow the shape of the dose curve; as a rule, active = well fitted curve in the direction sought with a large enough effect; inconclusive = small, poorly fitted or top-dose-only effect, or another doubt; inactive = no such curve, though single readings can be large; an effect the other way counts as inactive or inconclusive.
# Legend:
# [1] = biological target: Lysosomal acid glucosylceramidase (Homo sapiens) (UniProt P04062); experiment: Glucocerebrosidase-p2 (AID 348; in the data active = potency below about 10 µM; also: potency is read from the fitted curve at half-maximal effect); conditions: purified GBA, blue fluorogenic substrate, 40 min
# Outline: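 Compounds titrated from 0.6 nM upwards against 0.2 nM enzyme in pH 5.9 citric acid/KH2PO4, taurocholate, tween-20; blue fluorogenic substrate 80 uM, 40 min room temperature, stopped and read Ex 365/Em 440 for AC50.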
# [2] = AP1 Signaling Pathway (AID 357; active = well fitted curve in either direction with a large enough effect, not every such curve was filed as active;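 also: ME-180 reporter cells stimulated with EGF at its EC50 level; % is scaled to controls: 0 for no effect and ±100 for the full control effect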); conditions: ME-180 AP-1-bla reporter, EGF-induced, beta-lactamase ratio, 5 h; at 7.69 µM (top of the series) unless noted
# Outline: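 AP-1-bla ME-180 cells, Opti-MEM + 0.5% dialyzed FBS, plated overnight 37 °C. Cpd titration + EC50 EGF, 5 h 37 °C. CCF4 2.5 h RT; ex 405, em 460/530 ratio → %activity, AC50.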
# [3] = biological target: Cytochrome P450 1A2 (Homo sapiens) (UniProt P05177); experiment: p450-cyp1a2 (AID 410; calls by dose curve; also: potency is read from the fitted curve at half-maximal effect)
# Outline: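 20nM CYP1A2 with 100uM Luciferin-ME (at Km) in 100mM KPO4; compound preincubated 10 min, NADPH regeneration added, 60 min at room temperature. Luciferin quantified by luminescence after detection reagent; normalized to 57 uM furafylline.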
# [4] = NFAT Signaling Pathway (AID 444; active = well fitted curve in either direction with a large enough effect, not every such curve was filed as active;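 also: carbachol stimulus at about its EC50 of 1 µM final; % is scaled to controls: 0 for no effect and ±100 for the full control effect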); conditions: Jurkat NFAT-bla M1, carbachol, beta-lactamase ratio, 5 h; at 7.69 µM (top of the series) unless noted
# Outline: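 Jurkat cells carrying an NFAT-driven β-lactamase reporter and co-transfected muscarinic M1 receptor were treated with compound plus carbachol (1 uM final, an EC50 level) for 5 h at 37 °C. CCF4 loading followed for 1 h at RT; 460/530 nm ratio gave %activity.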
# [5] = Stat Signaling Pathway (AID 446; active = well fitted curve in either direction with a large enough effect, not every such curve was filed as active;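 also: ME-180 cervical cancer cells given 40 pM IL-6 alongside compound; SIE-controlled beta-lactamase reporter measured as 460/530 nm FRET emission ratio; % is scaled to controls: 0 for no effect and ±100 for the full control effect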); conditions: ME-180 SIE beta-lactamase reporter, IL-6 stimulated, 5 h; at 7.69 µM (top of the series) unless noted
# Outline: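 ME-180 SIE-bla cells; overnight plating; cpd + IL-6 40 pM, 5 h, 37 C; LiveBLAzer 2.5 h RT; 460/530 nm emission ratio. Normalized to 300 pM IL-6 and 125 nM JAK inhibitor controls.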
# [6] = biological target: Glucocorticoid receptor (Homo sapiens) (UniProt P04150); experiment: GR-GFP Redistribution (AID 450;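 active = compounds whose dose series gives a full or clear partial fitted curve of increased nuclear translocation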; also: potency is read from the fitted curve at half-maximal effect); conditions: U2OS GR-GFP nuclear translocation, laser cytometry, 2 h
# [7] = biological target: Glucocorticoid receptor (Homo sapiens) (UniProt P04150); experiment: GR-EFC Redistribution (AID 451; calls by dose curve; also: potency is read from the fitted curve at half-maximal effect); conditions: CHO-K1 GR-EFC translocation, beta-gal luminescence, 2 h
# Outline: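 CHO-K1 cells stably expressing nuclear-localized β-gal enzyme acceptor and GR fused C-terminally to the enzyme donor fragment; ligand-driven nuclear translocation restores β-gal by complementation. Compounds titrated up to 46 uM final, 2 h at 37 °C; luminescence read.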
# [8] = biological target: Cytochrome P450 3A4 (Homo sapiens) (UniProt P08684); experiment: qHTS Assay for Activators of Cytochrome P450 3A4 (AID 885); also: nearly all actives have a fitted effect of over 65% in size
# Outline: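 20nM CYP3A4 + 25uM Luciferin-PPXE (=KM), 200mM KPO4; cpd 10 min RT; NADPH regen, 60 min RT; stop w/ detection buffer, 20 min; luminescence. Normalized to 57 uM ketoconazole.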
# [9] = biological target: Cytochrome P450 2C19 (Homo sapiens) (UniProt P33261); experiment: qHTS Assay for Inhibitors and Substrates of Cytochrome P450 2C19 (AID 899); also: potency is read from the fitted curve at half-maximal effect; nearly all actives have a fitted effect of over 60% in size
# Outline: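 Human CYP2C19 (5nM) with Luciferin-H EGE at 10uM (its KM) in 50mM KPO4 was preincubated with compound for 10 min at 37C. NADPH regeneration started a 60 min 37C reaction. Luciferin was read by luminescence, normalized to 57uM ketoconazole.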
# [10] = biological target: Dual specificity protein kinase CLK4 (Homo sapiens) (UniProt Q9HAZ1); experiment: qHTS Assay for Inhibitors of CDC-like Kinase 4 (Kinase-Glo Assay) (AID 1770); also: potency is read from the fitted curve at half-maximal effect; nearly all actives have a fitted effect of over 65% in size
# Outline: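 Substrate mix (RS peptide 100 uM, ATP 1 uM) dispensed, compound pinned in, then Clk4 added to 25 nM final. Incubated 4.5 h at RT; Kinase-Glo reagent added, luminescence read after 5 min.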
# [11] = biological target: Dual specificity protein kinase CLK4 (Homo sapiens) (UniProt Q9HAZ1); experiment: qHTS Assay for Inhibitors of CDC-like Kinase 4 (ADP-Glo Assay) (AID 1771); also: potency is read from the fitted curve at half-maximal effect; nearly all actives have a fitted effect of over 70% in size
# Outline: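 25 nM Clk4 with 100 uM RS repeat peptide and 1 uM ATP (final) in buffer with 2 mM MgCl2, 0.5 mM EGTA, 2.5 mM DTT, 0.01% Triton X-100; 1 h at room temperature; ADP-Glo luminescence for ADP formed.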
# [12] = biological target: Ubiquitin carboxyl-terminal hydrolase 1 (Homo sapiens) (UniProt O94782); experiment: Inhibitors of USP1/UAF1: Pilot qHTS (AID 504865);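 also: rhodamine fluorescence freed from ubiquitin-rhodamine substrate followed over time; top concentration of the series differs between compounds; % is scaled to controls: 0 for no effect and ±100 for the full control effect; nearly all actives have a fitted effect of over 35% in size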
# Outline: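 In 50mM HEPES pH 7.8 containing 0.5mM EDTA, 1mM TCEP, 0.1 mg/ml BSA and 0.01% Tween-20, 1nM USP1/UAF1 is exposed to compound for 15 min, then Ub-Rho (150nM final) is added and fluorescence is read over time.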
# [13] = biological target: Calcium and integrin-binding protein 1 (Homo sapiens) (UniProt Q99828); experiment: Primary qHTS for Identification of Calcium Integrin Binding Protein 1 (CIB1) Competitor (AID 1508620);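 also: GST tagged CIB1 binding a fluorescein labelled alphaIIb integrin peptide tracer; top concentration of the series differs between compounds; % is scaled to controls: 0 for no effect and ±100 for the full control effect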
# Outline: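 Fluorescence polarization competition: CIB1-GST (1 uM final) preincubated with compound 15 min at room temperature, then FITC-labeled alphaIIb peptide (100 nM final) added for another 15 min. Polarization read at Ex 480/Em 540.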
# [14] = Primary qHTS for small molecule stabilizers of the endoplasmic reticulum resident proteome: Secreted ER Calcium Modulated Protein (SERCaMP) assay (AID 1508630); also: % is scaled to controls: 0 for no effect and ±100 for the full control effect
# Outline: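 GLuc-SERCaMP-expressing SH-SY5Y cells, pretreated 16 h with compound, are challenged with thapsigargin to empty ER calcium stores; after 4 h, coelenterazine is added directly to the medium and luminescence is imaged.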
# [15] = biological target: Mitogen-activated protein kinase 10 (Mus musculus) (UniProt Q61831); experiment: JNK3 AlphaScreen Assay (AID 530; active = well fitted curve in either direction with a large enough effect, not every such curve was filed as active)
# Outline: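 Inhibitors reduce antibody binding to phosphorylated biotin-cJun, lowering AlphaScreen luminescence. Lysates from HepG2 cells pre-activated by IL-1beta plus TNF-alpha supplied JNK3; compounds were titrated.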
# [16] = biological target: Cytochrome P450 3A4 (Homo sapiens) (UniProt P08684); experiment: qHTS Assay for Inhibitors and Substrates of Cytochrome P450 3A4 (AID 884); also: potency is read from the fitted curve at half-maximal effect; nearly all actives have a fitted effect of over 50% in size
# Outline: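 20 nM human CYP3A4 with 25 uM Luciferin-PPXE (at KM) in 200 mM KPO4, preincubated 10 min with compound; NADPH regeneration started a 60 min RT reaction. Luciferin detected by luminescence, normalized to 57 uM ketoconazole as full inhibition.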
# [17] = biological target: Cytochrome P450 2D6 (Homo sapiens) (UniProt P10635); experiment: qHTS Assay for Inhibitors and Substrates of Cytochrome P450 2D6 (AID 891); also: potency is read from the fitted curve at half-maximal effect; nearly all actives have a fitted effect of over 60% in size
# Outline: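 Human CYP2D6 (5 nM) with 30 uM Luciferin-ME EGE (at Km) in 100 mM KPO4, compound preincubated 10 min, then NADPH regeneration system for 60 min at room temperature. Luciferin read by luminescence; normalized to 1.43 uM quinidine.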
# [18] = biological target: Dual specificity protein kinase CLK4 (Homo sapiens) (UniProt Q9HAZ1); experiment: qHTS Assay for Inhibitors of CDC-like Kinase 4 (ADP-FP Assay) (AID 1795); also: potency is read from the fitted curve at half-maximal effect; nearly all actives have a fitted effect of over 60% in size
# Outline: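 Clk4 6.25 nM; RS peptide 100 uM; ATP 1 uM; 25 mM Tris pH 7.5, 10 mM MgCl2; 1 h reaction. ADP detected via antibody/orange tracer FP displacement; TG003 positive control.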
# [19] = biological target: 3',5'-cyclic-AMP phosphodiesterase 4B (Homo sapiens) (UniProt Q07343); experiment: qHTS Assay for Inhibitors of PDE-IV (AID 607; active = well fitted activation curve with a large enough effect in the main read-out, with a control signal flat, not every such curve was filed as active; also: % of control where 0% means no effect)
# Outline: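 ACTOne HEK293 cells carry a modified cAMP-gated CNG channel and express endogenous PDE4; plated 1000 cells/well, compounds up to 22.9 uM final. Membrane-potential dye fluorescence (ex 535/em 590) was read; parental cells received 10 uM forskolin + 100 uM RO 20-1724.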
# [20] = Confirmation and Secondary Assay for Modulators of Hemoglobin Beta Chain Splicing at IVS2 654 locus (AID 910); also: % of control where 0% means no effect
# Outline: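 HeLa cells stably carrying EGFP interrupted by mutant beta-globin IVS2-654 intron (CMV-driven) were treated with compound for 2 days at 37C; corrected splicing was scored as total peak GFP intensity per well (488 nm excitation, 500-520 nm emission).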
# [21] = Confirmation and Secondary Assay for Modulators of Hemoglobin Beta Chain Splicing at IVS2 705 locus (AID 930);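 also: HeLa cells stably expressing the EGFP-705 splicing reporter; GFP fluorescence per well restored by corrected splicing of the IVS2-705 intron in EGFP; % of control where 0% means no effect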
# Outline: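 Read-out: total peak GFP fluorescence per well (488 nm excitation, 500-520 nm emission) by laser-scanning cytometry. Cells: HeLa EGFP-705 splicing reporter, 2 days compound exposure in Optimem/2% FCS.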
# [22] = qHTS Assay for Lipid Storage Modulators (AID 1519; calls by dose curve); conditions: Drosophila S3 cells, BODIPY lipid droplet/cell ratio, laser cytometry, cells loaded with oleic acid
# Outline: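 Cells seeded at 5,000 per well were treated with compounds over a concentration series and loaded with oleic acid (400 uM, as added). Lipid droplet fluorescence (488 nm excitation, 500-530 nm channel) was read by laser-scanning cytometry and normalized to 20 uM Triacsin C.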
# Calcium and integrin-binding protein 1 (Homo sapiens), sequence (Q99828 whole entry, looked up): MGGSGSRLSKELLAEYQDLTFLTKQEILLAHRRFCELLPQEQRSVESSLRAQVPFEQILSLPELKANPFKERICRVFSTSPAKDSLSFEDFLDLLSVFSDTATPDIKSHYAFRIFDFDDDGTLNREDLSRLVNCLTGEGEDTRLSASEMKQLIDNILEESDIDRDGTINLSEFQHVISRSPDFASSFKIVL
# Dual specificity protein kinase CLK4 (Homo sapiens), sequence (Q9HAZ1 whole entry, looked up): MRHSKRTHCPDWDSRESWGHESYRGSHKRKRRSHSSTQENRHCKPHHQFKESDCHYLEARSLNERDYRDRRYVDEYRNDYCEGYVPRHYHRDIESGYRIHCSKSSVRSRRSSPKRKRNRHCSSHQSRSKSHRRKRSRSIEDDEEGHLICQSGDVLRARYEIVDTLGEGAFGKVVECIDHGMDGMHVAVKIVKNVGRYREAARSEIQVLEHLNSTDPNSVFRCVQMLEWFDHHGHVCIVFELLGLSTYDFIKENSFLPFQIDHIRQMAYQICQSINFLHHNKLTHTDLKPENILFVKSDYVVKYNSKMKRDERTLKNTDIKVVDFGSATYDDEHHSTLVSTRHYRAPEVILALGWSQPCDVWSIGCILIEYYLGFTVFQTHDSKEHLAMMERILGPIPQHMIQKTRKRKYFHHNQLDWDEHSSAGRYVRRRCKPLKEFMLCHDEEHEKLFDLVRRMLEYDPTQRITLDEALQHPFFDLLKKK
# Lysosomal acid glucosylceramidase (Homo sapiens), sequence (P04062 whole entry, looked up): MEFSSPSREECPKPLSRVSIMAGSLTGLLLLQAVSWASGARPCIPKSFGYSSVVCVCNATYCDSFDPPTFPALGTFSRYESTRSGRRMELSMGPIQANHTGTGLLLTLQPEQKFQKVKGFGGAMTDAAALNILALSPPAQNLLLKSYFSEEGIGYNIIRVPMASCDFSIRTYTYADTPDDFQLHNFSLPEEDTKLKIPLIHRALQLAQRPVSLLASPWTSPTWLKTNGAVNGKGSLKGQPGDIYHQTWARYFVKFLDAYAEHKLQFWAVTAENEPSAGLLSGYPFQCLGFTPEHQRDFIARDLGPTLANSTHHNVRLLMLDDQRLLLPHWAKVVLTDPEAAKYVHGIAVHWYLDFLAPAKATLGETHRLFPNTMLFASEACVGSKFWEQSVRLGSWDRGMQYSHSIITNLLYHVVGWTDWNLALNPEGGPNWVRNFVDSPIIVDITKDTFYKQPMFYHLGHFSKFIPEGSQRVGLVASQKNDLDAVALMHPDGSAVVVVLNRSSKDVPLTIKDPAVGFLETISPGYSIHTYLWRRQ
# Cytochrome P450 3A4 (Homo sapiens), sequence (P08684 whole entry, looked up): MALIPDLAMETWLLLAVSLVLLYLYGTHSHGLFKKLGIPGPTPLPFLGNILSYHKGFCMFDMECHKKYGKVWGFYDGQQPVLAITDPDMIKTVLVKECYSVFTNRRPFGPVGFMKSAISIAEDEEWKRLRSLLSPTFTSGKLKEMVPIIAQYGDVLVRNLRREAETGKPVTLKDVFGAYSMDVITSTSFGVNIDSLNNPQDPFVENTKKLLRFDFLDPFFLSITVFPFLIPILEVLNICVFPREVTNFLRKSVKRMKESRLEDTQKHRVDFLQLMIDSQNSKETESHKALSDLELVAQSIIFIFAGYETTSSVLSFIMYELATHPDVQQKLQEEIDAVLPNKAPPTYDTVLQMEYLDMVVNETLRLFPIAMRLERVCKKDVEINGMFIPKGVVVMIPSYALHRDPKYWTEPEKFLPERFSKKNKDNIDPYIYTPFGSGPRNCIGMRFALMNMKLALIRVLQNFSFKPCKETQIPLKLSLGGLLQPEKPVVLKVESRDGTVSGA
# Glucocorticoid receptor (Homo sapiens), sequence (P04150 whole entry, looked up, the tested form may be a part): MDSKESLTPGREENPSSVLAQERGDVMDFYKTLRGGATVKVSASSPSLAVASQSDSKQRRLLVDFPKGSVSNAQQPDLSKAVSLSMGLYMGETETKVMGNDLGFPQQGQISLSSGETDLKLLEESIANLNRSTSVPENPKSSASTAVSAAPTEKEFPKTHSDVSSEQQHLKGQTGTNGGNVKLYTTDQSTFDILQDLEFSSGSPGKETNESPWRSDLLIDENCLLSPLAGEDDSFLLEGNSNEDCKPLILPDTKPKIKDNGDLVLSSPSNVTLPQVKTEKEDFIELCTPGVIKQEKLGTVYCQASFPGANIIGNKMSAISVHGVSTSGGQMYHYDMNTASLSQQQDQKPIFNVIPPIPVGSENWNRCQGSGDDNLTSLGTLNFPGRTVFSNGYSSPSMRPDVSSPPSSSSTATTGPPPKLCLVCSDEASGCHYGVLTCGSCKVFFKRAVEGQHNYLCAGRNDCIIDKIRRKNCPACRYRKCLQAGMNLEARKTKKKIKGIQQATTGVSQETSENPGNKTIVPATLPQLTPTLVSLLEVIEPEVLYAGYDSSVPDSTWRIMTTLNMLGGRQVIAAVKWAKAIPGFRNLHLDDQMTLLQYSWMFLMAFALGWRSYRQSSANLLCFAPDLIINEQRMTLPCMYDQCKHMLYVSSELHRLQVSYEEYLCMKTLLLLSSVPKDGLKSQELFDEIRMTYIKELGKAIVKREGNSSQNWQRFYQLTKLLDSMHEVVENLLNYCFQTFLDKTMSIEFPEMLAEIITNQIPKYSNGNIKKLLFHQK
# Cytochrome P450 1A2 (Homo sapiens), sequence (P05177 whole entry, looked up): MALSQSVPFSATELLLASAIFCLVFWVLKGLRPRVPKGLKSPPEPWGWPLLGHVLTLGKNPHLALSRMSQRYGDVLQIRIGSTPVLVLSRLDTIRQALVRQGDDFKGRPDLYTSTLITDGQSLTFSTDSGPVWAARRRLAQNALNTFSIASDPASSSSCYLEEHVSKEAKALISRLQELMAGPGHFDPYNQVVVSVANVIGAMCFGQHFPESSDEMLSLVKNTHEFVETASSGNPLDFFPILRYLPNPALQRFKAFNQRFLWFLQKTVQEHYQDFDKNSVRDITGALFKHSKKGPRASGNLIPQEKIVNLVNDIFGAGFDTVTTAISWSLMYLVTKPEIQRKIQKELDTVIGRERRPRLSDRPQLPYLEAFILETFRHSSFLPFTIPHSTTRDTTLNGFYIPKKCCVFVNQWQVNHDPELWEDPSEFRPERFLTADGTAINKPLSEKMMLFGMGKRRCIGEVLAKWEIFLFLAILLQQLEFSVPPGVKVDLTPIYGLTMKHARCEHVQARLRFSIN
# Ubiquitin carboxyl-terminal hydrolase 1 (Homo sapiens), sequence (O94782 whole entry, looked up): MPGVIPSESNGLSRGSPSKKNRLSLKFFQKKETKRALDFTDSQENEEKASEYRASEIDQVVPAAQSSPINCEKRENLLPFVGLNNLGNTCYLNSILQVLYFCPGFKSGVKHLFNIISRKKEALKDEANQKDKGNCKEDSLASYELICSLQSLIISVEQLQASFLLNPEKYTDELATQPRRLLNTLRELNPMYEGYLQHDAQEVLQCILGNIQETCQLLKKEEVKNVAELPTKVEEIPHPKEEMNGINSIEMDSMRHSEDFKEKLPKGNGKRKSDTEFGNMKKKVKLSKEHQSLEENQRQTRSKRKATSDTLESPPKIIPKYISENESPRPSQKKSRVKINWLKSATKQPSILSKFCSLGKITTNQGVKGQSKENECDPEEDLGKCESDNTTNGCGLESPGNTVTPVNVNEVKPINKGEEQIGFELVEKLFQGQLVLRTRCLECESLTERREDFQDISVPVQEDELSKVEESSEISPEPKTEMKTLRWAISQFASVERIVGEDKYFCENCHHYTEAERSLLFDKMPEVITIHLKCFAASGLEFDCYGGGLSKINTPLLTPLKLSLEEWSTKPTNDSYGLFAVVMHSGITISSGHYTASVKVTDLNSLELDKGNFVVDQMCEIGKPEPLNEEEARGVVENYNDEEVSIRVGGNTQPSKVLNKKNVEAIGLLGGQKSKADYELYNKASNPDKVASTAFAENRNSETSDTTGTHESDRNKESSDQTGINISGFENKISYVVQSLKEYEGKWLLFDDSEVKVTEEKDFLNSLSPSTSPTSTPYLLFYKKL
# Cytochrome P450 2D6 (Homo sapiens), sequence (P10635 whole entry, looked up): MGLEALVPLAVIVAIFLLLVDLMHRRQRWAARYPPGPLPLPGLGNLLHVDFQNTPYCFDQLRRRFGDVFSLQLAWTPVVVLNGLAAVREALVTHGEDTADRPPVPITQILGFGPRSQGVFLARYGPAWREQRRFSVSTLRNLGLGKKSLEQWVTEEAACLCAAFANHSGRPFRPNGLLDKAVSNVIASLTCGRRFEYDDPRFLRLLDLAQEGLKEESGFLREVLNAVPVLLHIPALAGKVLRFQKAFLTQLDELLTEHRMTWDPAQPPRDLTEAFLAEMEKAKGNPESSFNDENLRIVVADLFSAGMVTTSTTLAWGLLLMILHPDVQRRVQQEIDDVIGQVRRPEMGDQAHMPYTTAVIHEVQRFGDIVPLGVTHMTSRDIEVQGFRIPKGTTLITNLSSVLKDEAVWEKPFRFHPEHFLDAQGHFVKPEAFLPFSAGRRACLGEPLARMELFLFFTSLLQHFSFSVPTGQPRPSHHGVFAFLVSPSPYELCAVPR
# Cytochrome P450 2C19 (Homo sapiens), sequence (P33261 whole entry, looked up): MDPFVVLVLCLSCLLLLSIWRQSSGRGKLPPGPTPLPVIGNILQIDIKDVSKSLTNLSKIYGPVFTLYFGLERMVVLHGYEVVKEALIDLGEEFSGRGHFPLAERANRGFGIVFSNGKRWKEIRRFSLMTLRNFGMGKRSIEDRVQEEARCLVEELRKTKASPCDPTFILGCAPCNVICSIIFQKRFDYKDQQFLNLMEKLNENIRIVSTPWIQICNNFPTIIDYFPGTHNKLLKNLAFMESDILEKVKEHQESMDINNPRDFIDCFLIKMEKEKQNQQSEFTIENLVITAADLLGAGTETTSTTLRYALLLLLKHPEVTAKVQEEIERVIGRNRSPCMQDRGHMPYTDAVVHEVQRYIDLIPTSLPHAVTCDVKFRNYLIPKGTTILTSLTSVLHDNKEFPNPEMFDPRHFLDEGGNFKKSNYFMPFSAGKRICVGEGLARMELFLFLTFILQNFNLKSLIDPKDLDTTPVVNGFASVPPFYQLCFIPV
smiles,measurement,setting,value
c1cncc(CNc2ccnc(-c3ccc4c(c3)OCO4)n2)c1,Potency,[1],> 11.4 µM (inactive)
same,"activity change, negative = inhibition",[2],-20.8% (inactive)
same,Potency,[3],0.126 µM (active)
same,"activity change, negative = inhibition",[4],16% (inactive)
same,"activity, negative = inhibition",[5],-10.6% (inactive)
same,Potency,[6],> 46 µM (inactive)
same,Potency,[7],> 46 µM (inactive)
same,Potency,[8],inactive
same,Potency,[9],5.01 µM (active)
same,Potency,[10],0.0631 µM (active)
same,Potency,[11],0.1 µM (active)
same,Potency,[12],inactive
same,Potency,[13],inactive
same,Potency,[14],inactive
Clc1ccccc1-c1ccc2ncnc(NCc3cccnc3)c2c1,Potency,[1],> 11.4 µM (inactive)
same,"activity change, negative = inhibition",[2],2.12% (inactive)
same,Potency,[3],0.158 µM (active)
same,"activity change, negative = inhibition",[4],13.8% (inactive)
same,"activity, negative = inhibition",[5],-5.2% (inactive)
same,Potency,[6],> 46 µM (inactive)
same,Potency,[7],> 46 µM (inactive)
same,outcome,[15],inactive
same,Potency,[16],2 µM (active)
same,Potency,[8],inactive
same,Potency,[17],6.31 µM (active)
same,Potency,[10],10 µM (active)
same,Potency,[11],11.2 µM (active)
same,Potency,[18],10 µM (active)
same,Potency,[12],inactive
same,Potency,[13],inactive
same,Potency,[14],inactive
c1cncc(CNc2ncnc3ccc(-c4cccnc4)cc23)c1,Potency,[1],> 11.4 µM (inactive)
same,Potency,[6],> 46 µM (inactive)
same,Potency,[7],> 46 µM (inactive)
same,outcome,[15],inactive
same,Potency,[19],inactive
same,outcome,[20],inactive
same,outcome,[21],inactive
same,"activity change, negative = inhibition",[22]; at 57.5 µM (top of the series),7.28% (inactive)
same,max response,[22]; measured here: cell count channel max response,-9.9%
same,max response,[22]; measured here: lipid channel max response,-4.35%
same,Potency,[13],inactive
same,Potency,[14],inactive
